MITF inh – human MITF inhibition, primary screen. AID 1259374. 650,000 compounds, 0.91% hits. AlphaScreen MITF homodimerization, bead proximity signal. inhibition, % at 2.6 µM; in the data active = inhibition above about 50%
Target sequence (O75030 whole entry, looked up): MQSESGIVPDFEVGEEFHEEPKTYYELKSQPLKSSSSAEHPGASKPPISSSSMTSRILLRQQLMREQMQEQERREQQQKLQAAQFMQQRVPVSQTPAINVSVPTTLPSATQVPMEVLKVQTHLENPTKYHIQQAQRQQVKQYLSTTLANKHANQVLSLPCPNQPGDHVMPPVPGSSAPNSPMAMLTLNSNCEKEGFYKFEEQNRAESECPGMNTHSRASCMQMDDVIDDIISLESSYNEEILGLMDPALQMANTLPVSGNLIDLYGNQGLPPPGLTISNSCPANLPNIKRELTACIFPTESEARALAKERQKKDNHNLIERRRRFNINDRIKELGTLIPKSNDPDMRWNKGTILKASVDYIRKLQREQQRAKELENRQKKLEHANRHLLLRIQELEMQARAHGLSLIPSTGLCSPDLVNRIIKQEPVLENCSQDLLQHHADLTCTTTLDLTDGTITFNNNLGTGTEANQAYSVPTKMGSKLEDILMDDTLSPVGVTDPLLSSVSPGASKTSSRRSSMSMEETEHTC
TEAD-YAP block – TEAD-YAP interaction inhibition; inhibition, % at 9.12 µM; HEK-TIYL cells, TEAD-Gal4/YAP UAS-luciferase luminescence; 640,000 compounds, 1.4% hits; in the data active = inhibition above about 32%
GPR151 ag – activates the human receptor GPR151; 650,000 compounds, 1% hits; activation, % at 11.2 µM; PathHunter beta-arrestin GPR151 cells, luminescence; in the data active = activation above about 4.9%
FBW7 act – human FBW7 E3 ligase activation, primary screen. Q969H0. AID 1259310. 650,000 compounds, 0.13% hits. normalized activity (activation), % at 26.1 µM. AlphaScreen FBW7–phospho-cyclin E peptide binding, activator screen; in the data active = normalized activity above about 1.9%;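 also: purified mutant Fbw7 with reduced substrate affinity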
Hits are given with their value; n = inactive. An excerpt weighted towards active compounds, which were near 3.5% of everything screened.

SMILES | MITF inh | TEAD-YAP block | GPR151 ag | FBW7 act
COc1cccc(C2C(C#N)=C(N)OC3=C2C(=O)CC(c2ccccc2)C3)c1OC (stereo unspecified) | n | n | n | n
c1cc(-c2ccc3nc(-c4ccncc4)[nH]c3c2)ccn1 | n | n | n | n
CCOc1cc(/C=C2/SC(=S)NC2=O)cc(Br)c1O | n | n | n | n
O=c1/c(=C\c2ccc(OCc3cccc4ccccc34)c(Br)c2)sc2nc3ccccc3n12 | n | n | n | n
COc1ccc(Cc2cnc(NC(=O)COc3cccc(C)c3)s2)cc1 | n | 52 | n | n
COC(=O)C1=C(C(=O)OC)SC(=C2C(=S)C(C)(C)N(C(=O)CCC3CCCCC3)c3cc(C)ccc32)S1 | n | n | n | n
O=C(Nc1ccccn1)c1ccc(-c2ccccc2)cc1 | n | 75 | n | n
O=C(Nc1ccccc1C(F)(F)F)c1ccc(CN2CCN(c3ccccc3)CC2)cc1 | n | 47 | n | n
Cc1nc(N2CCCc3ccccc32)c2cc(C)sc2n1 | n | 45.5 | n | n
Cc1ccc2nc(C3CCCCN3C(=O)c3nonc3C)[nH]c2c1 (stereo unspecified) | n | n | n | n
c1ccc(-n2cnc3c(NCc4nc5ccccc5[nH]4)nc(Nc4ccc5ncccc5c4)nc32)cc1 | n | n | n | 23.4
COc1cc(NS(=O)(=O)c2ccc(OC)c(C)c2C)c(OC)cc1Cl | n | 53.9 | n | n
CN(CCC#N)c1ccc(/C=C(\C#N)c2ccccn2)cc1 | n | 49 | n | n
CCc1cc2cc3c(cc2nc1SCC(=O)NC(C)(C)C)OCCO3 | n | 46.6 | n | n
C#Cc1cccc(N2C(=O)c3ccccc3C2=O)c1 | n | n | n | n
Cc1cnc(Nc2ccc(-n3ccnc3)cc2)nc1N | n | n | n | n
CCC(=O)N(C1=C(NC)C(=O)c2ccccc2C1=O)C(C)C | n | 85.0 | n | n
CC1(C)Cc2c(sc3nc(SCc4ccc(Br)cc4)n(-c4ccc(Br)cc4)c(=O)c23)CO1 | n | n | n | n
Fc1cnc(N/N=C/c2ccc(Cl)cc2Cl)nc1N1CCOCC1 | n | n | n | n
Cc1ccccc1-n1[nH]c(C)c(/C=N/NC(=O)C(=O)N/N=C/c2c(C)[nH]n(-c3ccccc3C)c2=O)c1=O | 52 | n | n | n
COc1ccc(N2C(N)=C(C#N)C(c3ccc(O)c(OC)c3)C3=C2CCCC3=O)cc1 (stereo unspecified) | n | 58 | n | n
O=C(CNC(=S)N(Cc1cccs1)C1CCCCC1)NCc1ccco1 | n | n | n | n
COc1ccc(NC(=O)Nc2ccc(Cl)cn2)cc1OC | n | n | n | n
NC(=O)CSc1nnnn1-c1ccccc1F | n | n | n | 2.4
Cc1ccc2c(c1)-c1c(cnn1CC(=O)NCc1ccc(Cl)cc1)CO2 | n | n | n | n
SMILES | MITF inh | TEAD-YAP block | GPR151 ag | FBW7 act
COc1ccc(CCNc2ncnc3c2nc(Nc2ccc(N4CCOCC4)cc2)n3C(C)C)cc1 | n | 79 | n | n
COc1ccc(-c2cn3cc(C)ccc3n2)cc1OC | n | n | n | n
CCOC(=O)N1CCN(Cc2cc(Cl)c3cccnc3c2O)CC1 | n | 76 | n | n
CN(C)/C=C/C=C/C=C1\CCC/C(=C\C=C\N(C)C)C1=O | 78 | n | n | n
NC(=O)C1CCN(C(=S)NC(=O)c2ccc(Cl)cc2)CC1 | n | n | n | 2.3
COCCCN1C(=O)/C(=C\c2ccc(OC)cc2)C(C(=O)OC)=C1C | n | n | n | n
COc1cccc2c1OC1(CCN(C(=O)Cc3cccc(F)c3F)CC1)OC2 | n | n | n | n
CCc1cccc(CC)c1NC(=O)c1cc(S(=O)(=O)N2CCCCCC2)ccc1F | n | n | n | n
Cc1ccc(N(C(C)C(=O)NC2CCCCCC2)S(C)(=O)=O)cc1C (stereo unspecified) | n | n | n | n
COc1ccc(C(=O)/C=C/Nc2cccc(O)c2)cc1 | n | 87 | n | n
CCOC(=O)COc1ccc2c(C)c(-c3ccc(OC)c(OC)c3)c(=O)oc2c1 | n | n | n | 2.0
Cc1cnc2c(c1NCCCN(C)C)c(=O)n(C)c(=O)n2C | n | 36.5 | n | n
CCOC(=O)c1c(C)[nH]c(C)c1C(=O)COC(=O)c1ccc2[nH]c(C)c(C)c2c1 | n | 66.0 | n | n
COc1cc2nc(Nc3nc4ccccc4n3C)nc(Nc3cc(OC)c(OC)c(OC)c3)c2cc1OC | n | n | n | n
CN(CC(=O)Nc1ccc(C(N)=O)cc1)Cc1ccc(C(C)(C)C)cc1 | n | n | n | n
CCOC(=O)N1CCN(S(=O)(=O)c2ccc(C(=O)Nc3nc4c(s3)CCCC4)cc2)CC1 | n | n | n | n
COCCCNC(=O)/C(C#N)=C/c1cc(C)n(-c2ccccc2)c1C | n | 40 | n | n
O=S(=O)(Nc1ccc(Br)cc1)N1CCCCC1 | n | n | n | n
O=C(/C=C/c1ccc(F)cc1)N1CCN(Cc2ccccc2)CC1 | n | n | n | n
CC(C)(C)c1ccc(C(=O)Nc2ccccc2C(N)=O)cc1 | n | 56 | n | 2.1
CCOc1ccccc1OCC(=O)N/N=C/c1ccc(O)cc1 | n | 57.0 | n | n
COc1ccc(C2C=C(c3ccc(Br)cc3)Nc3nc4ccccc4n32)cc1 (stereo unspecified) | n | n | n | n
CCN(CC)C(=O)COc1ccc2c(C)cc(=O)oc2c1C | n | n | n | n
CC1=CC2=NC(=O)/C(=C\c3ccc(OCc4ccc5c(c4)OCO5)c(Cl)c3)C(=N)N2O1 | n | 59 | n | n
CCOc1ccc(NC(=O)C/C(C)=N/NC(=O)c2ccc(O)cc2O)cc1 | n | n | n | n
SMILES | MITF inh | TEAD-YAP block | GPR151 ag | FBW7 act
Cc1ccc(C(=O)COC(=O)c2ccccc2[N+](=O)[O-])cc1C | n | 49.4 | n | n
CC1CCc2c(sc3nnn(CC(=O)NCc4cccs4)c(=O)c23)C1 (stereo unspecified) | n | 43 | n | n
COc1ccc2sc(Nc3nc(-c4ccccn4)cs3)nc2c1 | n | 37 | n | n
CN(C)c1ccc(-c2nc3cc(N)ccc3o2)cc1 | n | 79 | n | n
COc1ccccc1Nc1nc(-c2cc3ccccc3oc2=O)cs1 | n | 42.6 | n | n
COc1ccc(CCNC(=O)c2cc(-c3ccc(O)cc3)on2)cc1OC | n | n | n | n
COc1ccc(Nc2cc(N3CCCCC3C)c3noc4c3c2C(=O)c2ccccc2-4)cc1 (stereo unspecified) | 51 | n | n | n
COc1ccccc1/C=C/C(=O)Nc1ccc2[nH]ncc2c1 | n | 35 | n | n
COc1ccc(/C=C/C(=O)c2ccc(F)cc2)cc1 | n | n | n | n
CCOc1ccc2[nH]c(=O)c(CN(Cc3cccnc3)S(=O)(=O)c3ccccc3)cc2c1 | n | 40.8 | n | n

From PubChem
